Drawing on PubChem BioAssay, this text covers composite z-score and z-score for 6 compounds.

Experiment [1] can be described thus: compounds binding Alexa647 anti-His antibody – biochemical, small-molecule microarray, 635 nm fluorescence, artefact control for SMM control protein annotation, primary screen (AID 1128).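 Note: score merges feature fluorescence with signal-to-noise for each printed compound spot.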 As to conditions: higher = more signal.
Experiment [2] concerns Human papillomavirus type 1a E7 protein (residues 1-88). Kind of experiment: HPV1a E7 small-molecule binders, primary screen, biochemical, small-molecule microarray, residues 1-88, 635 nm (AID 1129). Particulars: small-molecule microarray binding, fluorescence 635 nm; higher = more signal.
In experiment [3] the target is Focal adhesion kinase 1 (Homo sapiens) (UniProt Q05397). Kind of experiment: PTK2 protein binding on printed compound slides – biochemical, small-molecule microarray, 635/667 nm fluorescence, BSA, DTT, primary screen (AID 1130).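 Note: composite of spot emission at 667 nm and signal to noise over triplicate slides.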 Particulars: 635 nm fluorescence, higher = more signal.
Experiment [4] has as its system Fibrinogen (Alexa647-labelled). The experiment in a line: Alexa647-fibrinogen binding to printed small molecules – biochemical, small-molecule microarray, 635/667 nm fluorescence, artefact control for SMM control-protein annotation, profiling panel (AID 1131).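 Note: z-score merges 667 nm fluorescence with per-spot signal-to-noise over triplicate slides.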 Particulars: fibrinogen-A647 binding fluorescence, higher = more signal.
Experiment [5] concerns the target Follistatin (Homo sapiens) (UniProt P19883). Kind of experiment: FST protein binding to printed compounds – biochemical, small-molecule microarray, 635/667 nm fluorescence, primary screen (AID 1132). As to conditions: 635 nm fluorescence, higher = more signal.
Experiment [6] deals with Fibroblast growth factor 2 (Homo sapiens) (UniProt P09038). The experiment in a line: basic fibroblast growth factor binding to printed compounds – biochemical, small-molecule microarray, 635/667 nm fluorescence, primary screen (AID 1133). As to conditions: FGF2, fluorescence 635/667, higher = more signal.
Experiment [7] is described as follows: JC-1 mitochondrial potential readout, lung cancer cells – cell-based, A549, JC-1 fluorescence, basal, 24 h, 100 nL, profiling panel (AID 1138).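 Note: A549 lung adenocarcinoma cells under basal conditions with no added stimulus; test concentration not given here.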 Particulars: higher = more signal.
The next experiment deals with Lefty1. The experiment in a line: Lefty1 protein binding to printed compounds – biochemical, small-molecule microarray, 635/667 nm fluorescence, primary screen (AID 1139). As to conditions: fluorescence 635/667, higher = more signal.
The test system of experiment [8] is wheat germ agglutinin (Triticum aestivum), Alexa647-labelled. Kind of experiment: Alexa647-WGA lectin binding to printed small molecules – biochemical, small-molecule microarray, 635/667 nm fluorescence, artefact control for SMM control-protein annotation, profiling panel (AID 1140).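 Note: score merges 667 nm feature emission with signal to noise over triplicate slides.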 As to conditions: WGA-A647 binding, 635 nm fluorescence, higher = more signal.
The target in experiment [9] is Luciferin 4-monooxygenase (Photinus pyralis) (UniProt P08659). Kind of experiment: inhibition of purified Photinus pyralis luciferase – biochemical, luminescence, purified enzyme, 2006 set, primary screen (AID 1141).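 Note: cell-free assay with purified firefly luciferase at 100 ng per well in PBS; test concentration not given here.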 Particulars: purified firefly luciferase, SteadyGlo luminescence, 30 min; higher = more signal, called active from +8 up or from −8 down.
The subject of experiment [10] is Wnt5a (protein binding on small-molecule microarray). Kind of experiment: small molecules binding Wnt5a protein – biophysical, small-molecule microarray, 635/667 nm fluorescence, primary screen (AID 1142).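 Note: fluorescence read at 667 nm with signal to noise per printed feature.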 As to conditions: 635 nm fluorescence, higher = more signal.
The nature of experiment [11]: ATP-based viability of Huh7 replicon cells – cell-based, CellTiter-Glo luminescence, basal, 48 h, cytotoxicity control for HCV replication inhibitor project, primary screen (AID 1143).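 Note: Huh7 hepatoma cells carrying a hepatitis C replication reporter with no stimulus; test concentration not given here.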 Particulars: higher = more signal, called active from +8 up or from −8 down. (In antiviral work, replicon cells carry a viral genome segment that copies itself.)
Experiment [12] is described as follows: Pseudomonas biofilm growth suppression – PAO1 strain, BacTiter-Glo luminescence, LB-PBS, primary screen (AID 1144). Particulars: P. aeruginosa PAO1 biofilm, 12 h, higher = more signal.
Experiment [13] in a line: basal CRE-LacZ reporter activity in PC12 – cell-based, unstimulated, primary screen (AID 1145). Particulars: no forskolin, luminescence, 4.5 h, higher = more signal, called active from +8 up or from −8 down.
Experiment [14] is described as follows: forskolin-driven CRE-LacZ activity in PC12 – cell-based, CRE-LacZ reporter, forskolin-stimulated, primary screen (AID 1146).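 Note: PC12 cells with 6xCRE LacZ reporter stimulated by forskolin 10 µM; beta-galactosidase reporter signal reflecting CREB driven transcription.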 Particulars: luminescence, 4.5 h, higher = more signal, called active from +8 up or from −8 down.
In experiment [15] the target is Streptavidin (Streptomyces avidinii) (UniProt P22629). Kind of experiment: compounds binding control protein streptavidin – biophysical, small-molecule microarray, 635/667 nm fluorescence, artefact control for SMM compound annotation, primary screen (AID 1147).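 Note: signal reflects streptavidin binding to arrayed compounds as a control protein.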 As to conditions: higher = more signal.
Experiment [16] can be described thus: probe aInhba binding on compound microarray – biochemical, small-molecule microarray, 635/667 nm fluorescence, primary screen (AID 1148).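 Note: score merges 667nm spot fluorescence with signal-to-noise for antibody binding to printed compounds.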 Particulars: higher = more signal.
For experiment [17], the target named is Torsin-1A (Homo sapiens) (UniProt O14656). The experiment in a line: TOR1A wild-type binding on microarray – cell lysate, small-molecule microarray, lysate, 635/667 nm, primary screen (AID 1149). As to conditions: COS7 hTOR1A-WT lysate, 635 nm fluorescence, higher = more signal.
Experiment [18] shares this target. Kind of experiment: torsin A mutant lysate binding on microarrays – cell lysate, small-molecule microarray, COS7 lysate, 635/667 nm fluorescence, primary screen (AID 1150).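 Note: score pools 667 nm emission and signal to noise measuring lysate protein binding.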 As to conditions: COS7 hTOR1A mutant lysate, 635 nm fluorescence, higher = more signal.
In experiment [19] the test system is Sonic hedgehog protein (Shh). Kind of experiment: Sonic hedgehog microarray binding compounds – biochemical, small-molecule microarray, 635/667 nm fluorescence, primary screen (AID 1151).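 Note: Shh protein binding to compounds spotted on small-molecule microarray slides; score combines spot fluorescence intensity with signal-to-noise across triplicate slides.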 As to conditions: 635 nm fluorescence, higher = more signal.

Active and inactive are the calls of the source. Unless noted, the rule behind the calls is not given here.

Sequence of Streptavidin (Streptomyces avidinii) (P22629 whole entry, looked up): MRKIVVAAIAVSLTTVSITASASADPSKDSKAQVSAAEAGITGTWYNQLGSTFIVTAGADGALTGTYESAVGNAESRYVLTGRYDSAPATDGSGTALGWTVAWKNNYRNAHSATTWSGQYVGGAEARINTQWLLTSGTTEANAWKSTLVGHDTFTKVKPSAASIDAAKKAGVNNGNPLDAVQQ
Sequence of Luciferin 4-monooxygenase (Photinus pyralis) (P08659 whole entry, looked up): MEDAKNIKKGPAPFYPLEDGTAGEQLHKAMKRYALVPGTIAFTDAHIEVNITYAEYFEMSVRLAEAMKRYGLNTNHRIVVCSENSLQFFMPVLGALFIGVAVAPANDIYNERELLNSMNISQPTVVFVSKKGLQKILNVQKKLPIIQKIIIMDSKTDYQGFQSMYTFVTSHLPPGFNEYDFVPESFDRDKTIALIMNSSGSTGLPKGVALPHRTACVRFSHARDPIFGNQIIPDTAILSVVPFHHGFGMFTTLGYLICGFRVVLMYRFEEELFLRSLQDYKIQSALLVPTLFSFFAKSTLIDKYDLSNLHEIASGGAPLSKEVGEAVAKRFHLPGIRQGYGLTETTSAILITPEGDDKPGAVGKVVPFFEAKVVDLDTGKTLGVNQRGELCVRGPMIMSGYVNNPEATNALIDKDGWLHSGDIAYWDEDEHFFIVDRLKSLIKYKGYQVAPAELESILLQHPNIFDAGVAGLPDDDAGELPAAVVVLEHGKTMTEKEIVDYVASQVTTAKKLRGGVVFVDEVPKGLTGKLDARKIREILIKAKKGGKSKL
Sequence of Focal adhesion kinase 1 (Homo sapiens) (Q05397 whole entry, looked up): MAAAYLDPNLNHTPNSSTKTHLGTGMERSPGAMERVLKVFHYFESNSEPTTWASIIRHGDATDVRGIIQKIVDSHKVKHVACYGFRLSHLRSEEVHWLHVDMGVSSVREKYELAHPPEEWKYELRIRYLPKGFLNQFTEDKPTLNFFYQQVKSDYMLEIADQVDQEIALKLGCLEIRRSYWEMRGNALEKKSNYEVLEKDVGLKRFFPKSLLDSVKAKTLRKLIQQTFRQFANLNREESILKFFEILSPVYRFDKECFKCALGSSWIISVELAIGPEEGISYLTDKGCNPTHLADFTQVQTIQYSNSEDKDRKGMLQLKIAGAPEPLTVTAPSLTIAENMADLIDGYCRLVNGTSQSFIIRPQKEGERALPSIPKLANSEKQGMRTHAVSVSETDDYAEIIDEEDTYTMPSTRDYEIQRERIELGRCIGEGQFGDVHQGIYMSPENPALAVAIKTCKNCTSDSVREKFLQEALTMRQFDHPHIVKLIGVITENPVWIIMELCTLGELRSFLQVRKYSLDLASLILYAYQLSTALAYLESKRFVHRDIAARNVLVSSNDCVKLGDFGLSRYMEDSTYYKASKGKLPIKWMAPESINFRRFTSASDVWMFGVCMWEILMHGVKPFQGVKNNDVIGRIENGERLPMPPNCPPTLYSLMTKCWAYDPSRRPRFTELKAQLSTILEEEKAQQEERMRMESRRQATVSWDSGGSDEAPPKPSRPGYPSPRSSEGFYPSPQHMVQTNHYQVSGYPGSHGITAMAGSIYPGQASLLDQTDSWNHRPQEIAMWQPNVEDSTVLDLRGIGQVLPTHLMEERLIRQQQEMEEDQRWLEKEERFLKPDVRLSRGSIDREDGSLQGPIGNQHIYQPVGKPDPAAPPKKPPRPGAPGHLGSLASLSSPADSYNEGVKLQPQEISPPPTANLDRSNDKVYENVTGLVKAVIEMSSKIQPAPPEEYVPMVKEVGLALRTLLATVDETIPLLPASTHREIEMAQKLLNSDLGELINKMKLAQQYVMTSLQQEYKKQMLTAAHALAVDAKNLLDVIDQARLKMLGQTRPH
Sequence of Follistatin (Homo sapiens) (P19883 whole entry, looked up): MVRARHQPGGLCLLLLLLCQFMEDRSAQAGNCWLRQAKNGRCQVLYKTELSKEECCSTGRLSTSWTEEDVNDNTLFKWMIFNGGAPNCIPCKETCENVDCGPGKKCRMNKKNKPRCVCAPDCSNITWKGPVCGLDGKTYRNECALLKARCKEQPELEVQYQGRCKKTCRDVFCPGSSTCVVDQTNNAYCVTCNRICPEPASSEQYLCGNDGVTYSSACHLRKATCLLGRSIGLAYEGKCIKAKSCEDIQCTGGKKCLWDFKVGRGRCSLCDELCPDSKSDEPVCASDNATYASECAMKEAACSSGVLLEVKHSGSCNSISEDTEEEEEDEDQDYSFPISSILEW
Sequence of Fibroblast growth factor 2 (Homo sapiens) (P09038 whole entry, looked up): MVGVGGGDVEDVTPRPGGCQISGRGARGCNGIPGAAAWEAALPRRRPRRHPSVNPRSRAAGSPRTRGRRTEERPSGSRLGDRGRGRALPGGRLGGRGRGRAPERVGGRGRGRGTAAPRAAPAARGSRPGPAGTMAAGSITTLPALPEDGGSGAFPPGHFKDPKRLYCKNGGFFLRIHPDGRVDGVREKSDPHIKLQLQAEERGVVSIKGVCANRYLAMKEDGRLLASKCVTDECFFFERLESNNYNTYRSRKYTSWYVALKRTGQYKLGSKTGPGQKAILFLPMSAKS
Sequence of Torsin-1A (Homo sapiens) (O14656 whole entry, looked up): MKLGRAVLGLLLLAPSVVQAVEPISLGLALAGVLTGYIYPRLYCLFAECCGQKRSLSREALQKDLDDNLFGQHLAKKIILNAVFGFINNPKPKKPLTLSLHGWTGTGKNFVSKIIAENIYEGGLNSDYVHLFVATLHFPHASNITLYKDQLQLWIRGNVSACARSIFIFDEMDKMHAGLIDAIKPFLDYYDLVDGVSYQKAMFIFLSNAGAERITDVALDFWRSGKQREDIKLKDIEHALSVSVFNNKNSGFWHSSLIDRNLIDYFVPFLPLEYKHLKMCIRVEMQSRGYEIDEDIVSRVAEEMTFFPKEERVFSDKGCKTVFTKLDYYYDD

Regarding `CCOC(=O)C1=C[C@@H](C(C)(C)C)N(S(=O)(=O)c2ccc(C)cc2)[C@H]1c1ccc(OC)cc1`, the composite z-score in experiment [1] was determined as 0.772; in experiment [2], 1.22; in experiment [3], 1.62; in [4], 1.02; in [5], 0.688; in experiment [6], 0.387. Also, the composite z-score came out at 0.554 in the experiment on Lefty1; 0.782 in [8]; 0.474 in experiment [10]; 1.36 in experiment [15]; 0.0541 in experiment [16]; 0.795 with Torsin-1A (Homo sapiens) [17]. Further, the composite z-score with Torsin-1A (Homo sapiens) [18] was -0.198; in experiment [19], 0.523. The z-score is 2.61 in experiment [7]; 1.95 (inactive) in [9]; -4.94 (inactive) in [11]; -0.0448 (inactive) in experiment [12]; 0.238 (inactive) in experiment [13]; 0.334 (inactive) in [14].
Regarding `CC(=O)NCCCC[C@@H]1NC(=O)[C@H]2C[C@@H](C(=O)NCCCCCN)[C@@H](c3ccc(O)cc3)N2C1=O`, the composite z-score in experiment [1] is 2.49; in experiment [2] it was 1.21; in experiment [3] it was 0.948; in experiment [4], 0.653; in experiment [5], 1.12; in experiment [6], 1.13. The composite z-score was 0.944 in the experiment on Lefty1; 0.773 in experiment [8]; 0.0662 in experiment [10]; 0.947 in experiment [15]; -0.0658 in experiment [16]; 0.274 in the experiment with Torsin-1A (Homo sapiens) [17]. Besides, the composite z-score in the experiment with Torsin-1A (Homo sapiens) [18] came out at 0.568; in experiment [19] it was 1.01. The z-score was -0.109 in [7]; 0.148 (inactive) in experiment [9]; 0.0104 (inactive) in [11]; 0.447 (inactive) in experiment [12]; -0.0038 (inactive) in experiment [13]; 0.126 (inactive) in experiment [14].
`COc1cc2c(cc1O)C(C)N(Cc1sc3ccccc3c1Cl)CC2` (stereo not given): the composite z-score in experiment [1] is -0.119; in experiment [2], -1.14; in experiment [3], -0.439; in [4], -2.68; in [5] it was -0.678; in experiment [6], -1.11. The composite z-score is -1.44 in the experiment with Lefty1; 0.358 in experiment [8]; -0.434 in [10]; 0.105 in [15]; 0.0021 in experiment [16]; -1.22 with Torsin-1A (Homo sapiens) [17]. Besides, the composite z-score in the experiment with Torsin-1A (Homo sapiens) [18] was -1.28; in experiment [19] it was -0.985. In addition, the z-score in experiment [7] was 0.218; in [9] it was 1.39 (inactive); in [11], -0.693 (inactive); in [12], -0.432 (inactive); in experiment [13] it was -0.258 (inactive); in experiment [14], -0.487 (inactive).
For `[N-]=[N+]=NCc1ccccc1[C@H]1OC(c2ccc(OCCCO)cc2)=N[C@@]1(CCS(=O)(=O)c1ccccc1)C(=O)O`, the composite z-score in experiment [1] is 0.583; in experiment [2], 0.667; in experiment [3], 0.476; in experiment [4] it was 1.03; in [5], 0.0192; in experiment [6], -0.119. In addition, the composite z-score in the experiment with Lefty1 was -0.182; in [8] it was 0.169; in experiment [10], -0.0632; in experiment [15] it was 0.729; in [16], -0.13; with Torsin-1A (Homo sapiens) [17], -0.359. For the same compound, the figures for the composite z-score (with Torsin-1A (Homo sapiens) [18]; in experiment [19]) were 0.622 and -1.37, respectively. Further, the z-score in experiment [7] is -0.959; in [9] it was -6.31 (inactive); in experiment [11], -0.0569 (inactive); in experiment [12] it was 0.637 (inactive); in experiment [13], -0.435 (inactive); in [14], -0.427 (inactive).
Consider `C=C(C(=O)CC[C@@H](OC(=O)c1cccnc1)c1cccc(OCCO)c1)C(C)C`, for which the composite z-score in [1] is 0.317; in experiment [2], -0.4; in experiment [3], -0.896; in experiment [4], 0.496; in experiment [5] it was 0.866; in experiment [6], 1.33. The composite z-score in the experiment on Lefty1 is 1.13; in experiment [8], 0.386; in experiment [10], 0.222; in experiment [15], -0.0835; in experiment [16], -0.0736; in the experiment with Torsin-1A (Homo sapiens) [17] it was -0.0348. The composite z-score with Torsin-1A (Homo sapiens) [18] was -0.234; in [19], 1.72. For the same compound, the z-score in experiment [7] was 0.313; in experiment [9], -0.128 (inactive); in experiment [11], -2.97 (inactive); in experiment [12], -0.372 (inactive); in [13], 1.67 (inactive); in experiment [14], -1.24 (inactive).
With `CC(C)C[C@@H]1NC(=O)[C@H]2C[C@@H](C(=O)O)[C@@H](c3cccc(OCCO)c3)N2C1=O`, the composite z-score turned out to be 1.49 in [1]; 0.0559 in experiment [2]; 0.119 in [3]; 0.267 in experiment [4]; 1.3 in experiment [5]; 1.66 in [6]. Besides, the composite z-score in the experiment with Lefty1 is 0.797; in experiment [8], 0.325; in [10], -0.107; in experiment [15], -0.0612; in experiment [16], 0.0228; with Torsin-1A (Homo sapiens) [17] it was 0.994. In addition, the figures for the composite z-score (with Torsin-1A (Homo sapiens) [18]; in experiment [19]) were 2.17 and 1.42, respectively. For the same compound, the z-score is 0.951 in experiment [7]; -1.07 (inactive) in experiment [9]; -0.513 (inactive) in experiment [11]; -0.443 (inactive) in [12]; 0.561 (inactive) in experiment [13]; -0.411 (inactive) in experiment [14].
